From PubChem BioAssay (Tox21)
Several values for one entry are separate records, joined by “and”; a condition that tells them apart may be missing. Equal values may be shown once. Results filed as inconclusive are left out. Activity calls are given as the source filed them. The call rests on the fitted dose curve; in most records, active means well fitted curve in the direction sought with a large enough effect in the repeat runs; inconclusive means weak or mixed curves; inactive means no such curve, though single readings can be large; an effect the other way counts as inactive or inconclusive.

Assays:
[1] = Human pregnane X receptor (PXR) small molecule agonists, qHTS cell viability counter screen (AID 1346977); further: nearly all actives have a fitted effect of over 50% in size; further: potency means the concentration at half of the fitted maximal effect
In short: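 PXR-Luc HepG2 cells in medium with 5% charcoal-stripped FBS were pre-incubated 5hr, then exposed to compounds for 24hr at 37C. Viability was read in the same wells by CellTiter-Fluor fluorescence, reagent added after 23hr with a 1hr incubation.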

[2] = Caspase-3/7 induction in HepG2 cells by small molecules, qHTS assay (AID 1346978); further: nearly all actives have a fitted effect of over 15% in size
In short: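 Wild-type HepG2 cells (2,000/well) were settled 5 h at 37 C, 5% CO2, then exposed to compounds in DMSO for 17 h. Caspase-3/7 activity was read by luminescence 30 min after adding Caspase-Glo 3/7 reagent at room temperature.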

[3] = Caspase-3/7 induction in CHO-K1 cells by small molecules, qHTS cell viability counter screen (AID 1346979); further: nearly all actives have a fitted effect of over 35% in size
In short: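 Wild-type CHO-K1 cells were seeded at 1,500 per well, rested 5hr at 37 C, then exposed to compounds in DMSO. After 16hr, CellTiter-Fluor reagent was added and fluorescence read 1hr later as the viability measure.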

[4] = Caspase-3/7 induction in CHO-K1 cells by small molecules, qHTS assay (AID 1346980); further: nearly all actives have a fitted effect of over 15% in size
In short: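 Wild-type cells were seeded at 1,500 per well and settled 5 hr at 37 C, 5% CO2, then exposed to DMSO-dissolved compounds for 17 hr. Caspase-Glo 3/7 reagent was added, and luminescence was read after 30min at room temperature.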

[5] = Caspase-3/7 induction in HepG2 cells by small molecules, qHTS cell viability counter screen (AID 1346981); further: series mostly up to about 92 µM; nearly all actives have a fitted effect of over 30% in size
In short: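 Counter screen for cytotoxicity: HepG2 exposed 16 hr to compounds, then CellTiter-Fluor viability signal (fluorescence, 1 hr reagent incubation).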

[6] = target: Nuclear receptor subfamily 1 group I member 2 (Homo sapiens) (UniProt O75469); test: Human pregnane X receptor (PXR) small molecule agonists, qHTS assay (AID 1346982); further: nearly all actives have a fitted effect of over 35% in size
In short: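 Luminescence (ONE-Glo, 30 min RT) after 24 hr compound exposure of PXR-Luc HepG2 cells; cells rested 5 hr post-plating in 5% charcoal-stripped FBS medium.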

[7] = target: Cytochrome P450 2D6 (Homo sapiens) (UniProt P10635); test: Cytochrome P450 Family 2 Subfamily D Member 6 (CYP2D6) small molecule antagonists: luciferase reporter qHTS assay (AID 1671196); further: nearly all actives have a fitted effect of over 50% in size; further: potency means the concentration at half of the fitted maximal effect
In short: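 Inhibition of CYP2D6 was gauged by loss of luminescence, since light produced tracks the luciferin generated from a proluciferin substrate. A 10 min room-temperature preincubation preceded 1 h NADPH-supported turnover.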

[8] = target: Nuclear receptor subfamily 1 group I member 2 (Rattus norvegicus) (UniProt Q9R1A7); test: Rat pregnane X receptor (rPXR) activation by small molecules, qHTS assay (AID 1346983); details: rPXR luciferase reporter cells, One-Glo luminescence, 24 h; max activation: stronger effect = higher value; further: nearly all actives have a fitted effect of over 20% in size
In short: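 Cell-based rPXR luciferase reporter assay, 2,000 cells per well, rested 5hr at 37 C before compound addition in DMSO, then 24 hr at 37 C. One-Glo reagent was added and luminescence read after 30 min at room temperature.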

[9] = target: Nuclear receptor subfamily 1 group I member 2 (Homo sapiens) (UniProt O75469); test: CYP3A4 induction through human pregnane X receptor (PXR) by small molecules, qHTS assay (AID 1346984); further: nearly all actives have a fitted effect of over 40% in size; further: potency means the concentration at half of the fitted maximal effect
In short: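 DPX-2 reporter cells; 24h cpd, 37C; Luciferin-IPA 3uM final x3h; One-Glo 30 min RT; lumi read.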

[10] = target: Nuclear receptor subfamily 1 group I member 2 (Homo sapiens) (UniProt O75469); test: Human pregnane X receptor (PXR) activation by small molecules, qHTS assay (AID 1346985); further: nearly all actives have a fitted effect of over 40% in size
In short: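 DPX-2 cells (HepG2 co-transfected with a PXR response element and a CYP3A4-promoter luciferase construct) were seeded at 2,000 per well, rested 5 hr at 37C, then exposed to DMSO-dissolved compounds for 24 hr. Activation was read as luciferase luminescence.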
On the % scale 0 is the no-effect control and ±100 the full control effect.

Chain of Nuclear receptor subfamily 1 group I member 2 (Homo sapiens) (O75469 whole entry, looked up): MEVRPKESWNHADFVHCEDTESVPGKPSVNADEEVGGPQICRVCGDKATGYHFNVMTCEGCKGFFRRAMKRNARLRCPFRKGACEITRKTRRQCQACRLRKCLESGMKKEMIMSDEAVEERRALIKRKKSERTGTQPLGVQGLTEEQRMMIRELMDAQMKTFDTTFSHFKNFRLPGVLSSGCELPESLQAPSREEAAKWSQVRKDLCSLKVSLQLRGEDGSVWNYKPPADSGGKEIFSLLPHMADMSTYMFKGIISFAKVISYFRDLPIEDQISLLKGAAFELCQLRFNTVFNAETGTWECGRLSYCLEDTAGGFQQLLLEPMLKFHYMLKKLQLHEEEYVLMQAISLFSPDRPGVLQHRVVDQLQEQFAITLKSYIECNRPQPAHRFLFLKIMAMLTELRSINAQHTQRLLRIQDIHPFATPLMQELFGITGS
Chain of Nuclear receptor subfamily 1 group I member 2 (Rattus norvegicus) (Q9R1A7 whole entry, looked up): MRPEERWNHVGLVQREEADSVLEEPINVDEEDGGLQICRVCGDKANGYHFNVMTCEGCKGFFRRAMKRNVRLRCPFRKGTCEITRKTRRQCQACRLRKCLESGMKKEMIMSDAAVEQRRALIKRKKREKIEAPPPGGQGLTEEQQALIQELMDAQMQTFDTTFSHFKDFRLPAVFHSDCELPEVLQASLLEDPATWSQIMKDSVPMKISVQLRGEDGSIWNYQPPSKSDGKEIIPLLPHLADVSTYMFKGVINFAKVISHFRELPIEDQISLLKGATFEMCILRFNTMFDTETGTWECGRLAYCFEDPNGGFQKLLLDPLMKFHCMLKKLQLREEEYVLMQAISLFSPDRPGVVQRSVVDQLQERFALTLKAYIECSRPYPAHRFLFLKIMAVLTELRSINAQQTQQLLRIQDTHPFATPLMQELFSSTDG
Chain of Cytochrome P450 2D6 (Homo sapiens) (P10635 whole entry, looked up): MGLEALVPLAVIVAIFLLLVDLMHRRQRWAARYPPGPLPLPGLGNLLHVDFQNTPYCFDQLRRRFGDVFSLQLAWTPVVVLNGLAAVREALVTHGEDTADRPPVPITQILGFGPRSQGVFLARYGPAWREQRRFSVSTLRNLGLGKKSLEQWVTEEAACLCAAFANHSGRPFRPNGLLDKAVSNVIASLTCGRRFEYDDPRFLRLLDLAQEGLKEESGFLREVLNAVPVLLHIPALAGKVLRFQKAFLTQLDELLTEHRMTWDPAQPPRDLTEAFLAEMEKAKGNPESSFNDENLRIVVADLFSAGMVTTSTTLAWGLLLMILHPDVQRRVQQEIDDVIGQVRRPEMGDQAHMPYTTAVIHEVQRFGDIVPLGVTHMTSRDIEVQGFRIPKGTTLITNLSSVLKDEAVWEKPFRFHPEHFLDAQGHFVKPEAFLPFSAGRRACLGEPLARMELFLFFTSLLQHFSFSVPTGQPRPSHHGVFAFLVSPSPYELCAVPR

C[Si](C)O[Si](C)(C)O[Si](C)(C)O[Si](C)C
inactive: Potency [1] | outcome [2] | Potency [3] | Potency [4] | Potency [5] | Potency [6] | Potency [7]

CCN(CC)CCc1nc(-c2ccccc2)no1
active: Potency [7] 7.76 µM
inactive: Potency [1] | outcome [2] | Potency [3] | Potency [4] | Potency [5] | Potency [6] | max activation [8] -0.305% | Potency [9] | Potency [10]

CN(C)CCCOc1nn(Cc2ccccc2)c2ccccc12
active: Potency [1] 26.6 µM
inactive: outcome [2] | Potency [3] | Potency [4] | Potency [5]

CCCCCCCCCO
inactive: Potency [1] | outcome [2] | Potency [3] | Potency [4] | Potency [5] | Potency [6]

CC(C)(C)c1ccc(S)cc1
inactive: Potency [1] | outcome [2] | Potency [3] | Potency [4] | Potency [5] | Potency [6] | Potency [7]

CCOc1nc2cccc(C(=O)O)c2n1Cc1ccc(-c2ccccc2-c2nn[nH]n2)cc1
inactive: Potency [1] | outcome [2] | Potency [3] | Potency [4] | Potency [5] | Potency [6] | max activation [8] -0.587%

Oc1ccc(Cc2ccccc2)cc1
inactive: Potency [1]

CNS(=O)(=O)Cc1ccc2[nH]cc(CCN(C)C)c2c1
active: Potency [7] 24.5 µM
inactive: Potency [1] | outcome [2] | Potency [3] | Potency [4] | Potency [5] | Potency [6] | max activation [8] -4.94% | Potency [9] | Potency [10]

CC(O)C1CCCCC1 (configuration not stated)
inactive: Potency [1] | outcome [2] | Potency [3] | Potency [4]

CCCCOC(=O)/C=C\C(=O)OCCCC
inactive: Potency [1] | outcome [2] | Potency [3] | Potency [4] | Potency [5] | Potency [6] | Potency [7]

Cc1ccc(C(N)=O)cc1N
inactive: Potency [1] | outcome [2] | Potency [3] | Potency [4] | Potency [5] | Potency [6] | Potency [7]

CCCCCCCCCCCCCCCBr
inactive: Potency [1] | outcome [2] | Potency [3] | Potency [4] | Potency [5] | Potency [6] | Potency [7]

ClC(Cl)(Cl)c1ccc(C(Cl)(Cl)Cl)cc1
inactive: Potency [1] | outcome [2] | Potency [3] | Potency [4] | Potency [5] | Potency [6]

O=C(c1ccccc1)c1ccc2n1CCC2C(=O)O (configuration not stated)
inactive: Potency [1] | outcome [2] | Potency [3] | Potency [4] | Potency [5] | Potency [6] | max activation [8] 4.49% | Potency [9] | Potency [10] | Potency [7]

CCN(CC)C(C)CN1c2ccccc2Sc2ccccc21 (configuration not stated)
active: Potency [9] 3.98 µM | Potency [7] 30.9 µM
inactive: Potency [1] | outcome [2] | Potency [3] | Potency [4] | Potency [5] | Potency [6] | max activation [8] -0.328% | Potency [10]

CC(=O)OC/C=C/c1ccccc1
inactive: Potency [1] | outcome [2] | Potency [3] | Potency [4] | Potency [5] | Potency [6] | Potency [7]

O=C(c1ccc(O)cc1)c1ccc(O)cc1
inactive: Potency [1] | outcome [2] | Potency [3] | Potency [4] | Potency [5]

NCCCN(CCO)CCO
inactive: Potency [1] | outcome [2] | Potency [3] | Potency [4] | Potency [5] | Potency [6]

CC(=O)Nc1ccc(/C=N/NC(N)=S)cc1
inactive: Potency [1] | outcome [2] | Potency [3] | Potency [4] | Potency [5] | Potency [6] | max activation [8] -4.57% and -9.49% | Potency [9] | Potency [10] | Potency [7]

CC(=O)SCc1ccco1
inactive: Potency [1] | outcome [2] | Potency [3] | Potency [4] | Potency [5] | Potency [6] | Potency [7]

FC(F)(F)C(F)(F)C(F)(F)C(F)(F)C(F)(F)C(F)(F)CCI
inactive: Potency [1] | outcome [2] | Potency [3] | Potency [4] | Potency [5] | Potency [6]

C=C(C)C(=O)OC(C)C
inactive: Potency [1] | outcome [2] | Potency [3] | Potency [4] | Potency [5] | Potency [6] | Potency [7]

Cc1cc(NC(=O)C(=O)O)cc(C)c1Oc1ccc(O)c2c1CCC2
inactive: Potency [1] | outcome [2] | Potency [3] | Potency [4] | Potency [5] | Potency [6]

CC1(C)[C@H]2CC[C@]1(C)[C@H](O)C2
inactive: Potency [1] | outcome [2] | Potency [3] | Potency [4] | Potency [5] | Potency [6] | max activation [8] -0.529% | Potency [9] | Potency [10] | Potency [7]

CN1CCC[C@@H]1c1cccnc1
inactive: Potency [1] | outcome [2] | Potency [3] | Potency [4] | Potency [5] | Potency [6] | max activation [8] -0.0949% | Potency [9] | Potency [10]
active: Potency [7] 38.9 µM

Cc1c(Cn2ccnc2)c2ccccc2n1CCC(=O)O
inactive: Potency [1] | outcome [2] | Potency [3] | Potency [4] | Potency [5] | Potency [6] | max activation [8] -1.57% | Potency [9] | Potency [10]

CC[C@H](C)[C@H](N)C(=O)O
inactive: Potency [1] | outcome [2] | Potency [3] | Potency [4] | Potency [5] | Potency [6] | max activation [8] -0.0819% | Potency [9] | Potency [10] | Potency [7]
